From PubChem BioAssay (NCI)
Where “and” joins values, the source holds several entries; their conditions need not be identical. Identical values can stand only once. This is part of a sample that, as a whole, favours compounds with a hit. Of some 79,000 tested, about 15% had one in any assay. Unmarked numbers belong to inactive results. Calls of active or inactive are those of the source. Cut-off read from the data, not from the text of the source: active = growth inhibition above about 70%; inactive = the rest.

Legend:
[1] = NCI Yeast Anticancer Drug Screen. Data for the rad50 strain (AID 155);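 note: 0% = growth of vehicle-only cultures of the same strain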; details: S. cerevisiae rad50 strain growth inhibition; at 50.0 µM; hits give high values
Method in brief: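 Readout: growth inhibition relative to vehicle-treated cultures. Compound exposure was carried out in a genetically defined yeast strain deficient in DNA damage repair.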

[2] = NCI Yeast Anticancer Drug Screen. Data for the mec2-1 strain (AID 157); details: S. cerevisiae mec2-1 strain, at 50.0 µM, hits give high values
Method in brief: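 Mutant yeast (mec2-1) grown with compound; growth inhibition relative to vehicle control reported.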

[3] = NCI Yeast Anticancer Drug Screen. Data for the sgs1 mgt1 strain (AID 161);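 note: 0% = growth of cultures given vehicle only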; details: S. cerevisiae sgs1 mgt1 strain, at 50.0 µM, hits give high values
Method in brief: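 Yeast cells carrying a defined DNA-repair defect were exposed to test compounds. Growth inhibition was measured relative to vehicle-treated controls.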

[4] = NCI Yeast Anticancer Drug Screen. Data for the cln2 rad14 strain (AID 165);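 note: 0% = growth equal to vehicle treated cultures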; details: S. cerevisiae cln2 rad14 strain, at 50.0 µM, hits give high values
Method in brief: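 Readout is yeast growth inhibition versus vehicle-treated controls, using a strain with cln2 and rad14 alterations exposed to compound.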

[5] = NCI Yeast Anticancer Drug Screen. Data for the bub3 strain (AID 167); details: S. cerevisiae bub3 mutant strain, at 50.0 µM, hits give high values
Method in brief: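 Readout: yeast growth inhibition, expressed relative to vehicle-only wells. The test organism is a mutant strain from a panel with lesions in DNA repair or checkpoint genes.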

[6] = NCI Yeast Anticancer Drug Screen. Data for the mlh1 rad18 strain (AID 175); details: S. cerevisiae mlh1 rad18 strain growth inhibition; at 50.0 µM; hits give high values
Method in brief: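 Genetically defined yeast (DNA repair-deficient) exposed to compounds; growth inhibition determined relative to vehicle.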

SMILES | growth inhibition [1] | growth inhibition [2] | growth inhibition [3] | growth inhibition [4] | growth inhibition [5] | growth inhibition [6]
C[CH2][Sn]([c]1ccccc1)[c]1ccccc1 | 33.1% | 39.2% | 40.3% | 3.65% | 35.5% | 47.1%
CC1NCCc2c1[nH]c1cc(O)ccc21 (stereo not given) | 4.55% | -10.9% | 5.5% | -9.2% | -21.5% | 3.1%
CCOP(=O)(OCC)/C(=C/c1cccs1)CC(C)=O | 7.8% | -57.6% | -27.9% | 14.6% | -25.9% | -76%
N#CC(C#N)c1ccccc1 | 29.1% | 2.6% | 3.5% | -4.05% | 8.75% | 1.2%
CCC[C@H]1CCCCN1 | 27.1% | 12.7% | 23.4% | 18.9% | -13% | 3.6%
O=C1C2C(C(=O)N1c1ccc(O)cc1)C1(Cl)C(Cl)=C(Cl)C2(Cl)C1(Cl)Cl (stereo not given) | -0.45% | -11.8% | 1.9% | -0.1% | -19.6% | 1%
CN(C)C(=O)C(Cl)Cl | -0.75% | 7.3% | -4% | -7.25% | 12.8% | 2.25%
CC(O)CN(CCN(CC(C)O)CC(C)O)CC(C)O.O=[N+]([O-])O.[Cu+2] (stereo not given) | 6.05% | -54% | -27.2% | -35.6% | -29.6% | 5.15%
COc1cc(=O)oc(/C=C/C=C/C=C/C(C)=C\C2(C)OC(C)C(C)(O)C2O)c1C (stereo not given) | 6.3% | -8.35% | 3.35% | -9.4% | -20.4% | -0.95%
Cc1cccc2c(=O)c([Se]c3coc4c(C)cccc4c3=O)coc12 | -12.4% | -15.2% | -48.2% | -5.8% | -13.2% | -30.1%
[CH3][Pb]([CH3])([CH3])[O]C(=O)c1ccc([N+](=O)[O-])cc1 | 28.7% | -41% | 25.1% | 8.8% | 1.15% | 42.2%
COP12(OC)NC(=O)OC1(C(F)(F)F)c1ccccc1O2 (stereo not given) | -14.9% | -4% | -23.9% | -5.15% | -28% | -39%
CC1(C)Cc2cccc(C=C(C#N)C#N)c2O1 | 6.9% | 20.6% | 3.25% | -63.5% | -6.85% | -3.25%
C[N+](CCCl)(CCCl)Cc1cc([N+](=O)[O-])cc([N+](=O)[O-])c1 | -6.05% | -3.05% | 8.9% | -8.6% | -1.25% | 5.95%
CC1=CC(=O)CC2(C)CCC(C(C)CC(=O)CC(C)C)CC12OO (stereo not given) | 89.4% (active) and 88.8% (active) | 92.3% (active) and 92% (active) | 91.6% (active) and 91.4% (active) | 91.8% (active) and 91.7% (active) | 89.4% (active) | 91.3% (active) and 89.5% (active)
O=C(Cc1c[nH]c2ccccc12)N/N=C\c1ccc(N(CCCl)CCCl)cc1 | 22.4% | -10.3% | 11.8% | 31.9% | -5.65% | 4.55%
COC(=O)C1=C(C)N2CCCOC2(C)C(C(=O)OC)C1c1cccc(Cl)c1 (stereo not given) | 61.4% | 16.6% | 40.5% | 29.1% | 44.4% | 61.5%
COc1ccc(CCN(C)Cc2cccc(OC)c2OC)cc1OC | -17.1% | -5.85% | -3.85% | -0.95% | -16.1% | -2.1%
CCCC(C)OP(=O)(OCC)OCC (stereo not given) | 2.2% | -2.7% | -5.35% | -48.4% | 14.4% | -3.5%
OC(c1ccccc1)C1CCCCN1 (stereo not given) | -7.95% | -7.2% | 9.8% | -12.3% | 11.2% | -17.6%

SMILES | growth inhibition [1] | growth inhibition [2] | growth inhibition [3] | growth inhibition [4] | growth inhibition [5] | growth inhibition [6]
COC(=O)C[CH2][Sn]([CH2]CC(=O)OC)([c]1ccccc1)[c]1ccccc1 | 7.95% | 30.7% | -6.7% | -15.7% | 14.4% | -25.4%
CN1CCOC(c2ccccc2)c2ccsc2CC1 (stereo not given) | 17.2% | -5% | 35.2% | 0% | 9.4% | 16.8%
CC(C)(C)C[C](C)(c1ccccc1)[Sn]([CH3])([CH3])[CH3] (stereo not given) | -14.2% | 4.9% | 8.4% | 6.9% | 1.2% | 7%
O=C1NC(=O)C(c2ccsc2)C(=O)N1 | -20.6% | -2.25% | -30.4% | -40.5% | 7.5% | 1.45%
CC(C)[C@](O)(C(=O)OCC1=CC[N+]2([O-])CC[C@@H](O)[C@@H]12)[C@H](C)O (stereo not given in full) | -10.2% | -46.3% | 4.35% | -0.85% | -26.2% | -10.2%
Nc1nnc[se]1 | 7.85% | 5.35% | -8.1% | -1.55% | -4.2% | -1.6%
C[C@H](N)[C@H](O)c1ccccc1 | 7.45% and 0.25% | -14.4% and 4.7% | -7.4% and -7.8% | -8.35% and -18.5% | -4.3% and 0.95% | -7.3% and -1.15%
CCC(CC)CNC(=O)C(C)Br (stereo not given) | 2.05% | 1.85% | -1.95% | 3.05% | 7.2% | -3.65%
N=C(N)N1CCNc2ccccc2C1 | 14.9% | -10.2% | -7.3% | 28.8% | -1.2% | 6.3%
Cc1cc(Cc2cc(C)c(NC(=O)C(=O)C3C(=O)NC(=S)NC3=O)c(C(C)C)c2)cc(C(C)C)c1NC(=O)C(=O)C1C(=O)NC(=S)NC1=O | -20.6% | -8% | -18.9% | 21.6% | 8.55% | -11.7%
CN(C)P(=S)(N(C)C)N1CCOCC1 | -7.6% | -13.3% | 6.55% | -16.8% | -28.3% | -9%
CC(C)(CBr)COP1(=O)NCC(C)(C)CO1 (stereo not given) | 13.7% | -3.7% | 3.85% | 20.4% | 4.2% | 10.8%
CC[CH2][Sn](=[O])[c]1ccccc1 | 61.6% | 72% (active) | 57.1% | 42.3% | 50.6% | 78.2% (active)
CCOP(=O)(OCC)c1cc2cc(O)ccc2oc1=O | -40% | -26% | -32.2% | 2.75% | -8.75% | -50.7%
CC1(C)OC(C=O)C2CC(=O)c3c(O)cccc3C2(C)O1 (stereo not given) | 33.4% | -1.45% | 12.9% | -4.15% | 11.9% | 0.35%
COc1cc2c(c(OC)c1OC)-c1ccc(O)cc1C(NC(C)=O)CC2 (stereo not given) | -13.2% | -18.8% | -4.1% | 17.4% | 0.65% | 31.2%
CCOC(=O)/C(=C\c1ccc(C(F)(F)F)cc1)[Se]c1ccccc1 | 26.6% | -34.1% | 9.35% | 13.8% | -2.5% | -0.3%
CCCCCCC[CH2][Sn][CH2]CCCCCCC.Nc1ncnc2c1ncn2C1OC(CO)C2[OH+][OH+]C21 (stereo not given) | 19.9% | 5.45% | 9.35% | -4% | 2.3% | 11.8%
OCN1CCC23c4c5ccc(O)c4OC2C(O)C=CC3C1C5 (stereo not given) | -4.75% | -3.4% | 3.35% | -68.5% | 20.1% | -12%
CC(C)C(CC[C@@H](C)C1CC[C@@]2(C)C3=C(CC[C@]12C)[C@@]1(C)CC[C@H](O)C(C)(C)[C@@H]1CC3)S[As](C)C (stereo not given in full) | 40.4% | -0.5% | 26.7% | 31.6% | -4.35% | 32.8%
